Measured values taken from PubChem BioAssay AID488890 (Southern Research Specialized Biocontainment Screening …, 2010).
Hit rate of the full screen: of about 320,000 compounds, about 1,300 (0.41%) were called active. Another 3% or so got no clear call; they are omitted. The rule behind the calls is not given here. A selection follows. Results with a measured potency or affinity are listed apart.

assay: growth inhibition of non-replicating M. tuberculosis (AID 488890); settings: Mycobacterium tuberculosis non-replicating, at 25 µM, stronger effect = higher value;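 note: plate controls were DMSO cells for no effect and high antibiotic wells for full effect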

| Compound | inhibition |
| --- | --- |
| CCCC(=O)C1=C(O)C(C(=O)OC)C(C)(C)CC1=NC(C)C (centres undefined) | -5.24% |
| CC(C)(C)c1ccc(-n2ncc3c2CCCC3NC(=O)CCN2CCCO2)cc1 (centres undefined) | 19.6% |
| O=c1oc(-c2ccco2)nc2ccccc12 | 28.8% |
| COc1cc(OC)cc(-c2cc3ccccc3c(=O)o2)c1 | 9.55% |
| Cc1c2cnn(CC(=O)Nc3c(F)c(F)cc(F)c3F)c(=O)c2c(C)n1Cc1ccccc1F | 0.29% |
| CN(C)C(CNC(=O)CCOc1ccccc1)c1ccco1 (centres undefined) | 13.7% |
| Fc1ccccc1CSc1nc2ncccc2[nH]1 | 23.3% |
| Cc1cc(=O)[nH]c(SC/C=C/c2ccccc2)n1 | 69.8% |
| Cn1c(C(=O)N[C@@H](Cc2ccccc2)C(=O)O)cc2cc(F)ccc21 | -8.03% |
| Cc1ccc(N2C(=O)NC(NC(=O)C(C)(C)C)(C(F)(F)F)C2=O)cc1C (centres undefined) | -24.4% |
| Cc1cc(C)n(-c2nc(NCC(C)O)c3c4c(sc3n2)CCCC4)n1 (centres undefined) | 79.3% |
| Cc1cc(C)n(-c2nc(SCC(=O)O)c3c4c(sc3n2)COC(C)(C)C4)n1 | 78.8% |
| Cc1cc(C)n(-c2nc(SCCN(C)C)c3c4c(sc3n2)COC(C)(C)C4)n1 | 65.5% |
| Cc1cc(C)n(-c2nc(NCCCN(C)C)c3c4c(sc3n2)CCCC4)n1 | 75.9% |
| O=C1CCCN1CC(O)CS(=O)(=O)Cc1ccccc1 (centres undefined) | -12.3% |
| COc1ccc(C2C(C(C)=O)=C(C)Nc3ncnn32)c(OC)c1OC (centres undefined) | -4.13% |
| Cc1cccn2c(NC(=O)c3cccs3)c(-c3ccccc3)nc12 | -0.63% |
| c1ccc(-c2nnc(-c3ccccn3)c(-c3ccccn3)n2)nc1 | 10.5% |
| Cc1nnc(-c2ccccc2)nc1N(C)C | 21.8% |
| COc1cc(CNc2ccc3[nH]c(=O)[nH]c3c2)ccc1OCc1ccc(Cl)cc1 | 32.9% |
| CCc1ccc(C(=O)COC(=O)CNC(=O)c2ccc(Br)o2)cc1 | 43.3% |
| CC(=O)c1ccc(OC(=O)c2ccc(Br)o2)cc1 | 79.1% |

| Compound | inhibition |
| --- | --- |
| Cc1ccc(CC(=O)N2CCN(C)CC2)cc1 | -6.84% |
| CNc1c([N+](=O)[O-])cnn1-c1ccccc1Cl | 10.6% |
| Cc1ccccc1-c1cnn(-c2cccc([N+](=O)[O-])c2)c1N | 14.7% |
| O=C(CSc1n[nH]c(=O)n1-c1cccnc1)Nc1ccccc1Cl | -0.8% |
| O=C(Nc1ccccc1N1CCOCC1)C1=NN(c2c(F)c(F)cc(F)c2F)C(=O)CC1 | -3.73% |
| N#Cc1ccsc1NC(=O)c1cccc([N+](=O)[O-])c1 | 2.42% |
| O=C(Nc1nccs1)c1ccc(Cl)c([N+](=O)[O-])c1 | -5.17% |
| COC(=O)c1ccccc1S(=O)(=O)N1CCC(C(=O)NCC2CCCO2)CC1 (centres undefined) | -9.14% |
| CN(C(=O)COC(=O)c1ccc(Cl)cc1N)C1CCCCC1 | 24.6% |
| CN(C(=O)COC(=O)c1cc(NS(=O)(=O)c2cc([N+](=O)[O-])ccc2Cl)ccc1O)C1CCCCC1 | 35.1% |
| CCN(CC)c1ccc(-c2nnc(SCC(=O)Nc3ccccc3C#N)n2-c2ccccc2)cc1 | 41% |
| CC1(C)CC(=O)C2=C(C1)OC(N)=C(C#N)C2c1ccccc1 (centres undefined) | 24.7% |
| CC1(C)CC(=O)C2=C(C1)OC(N)=C(C#N)C2Cc1ccccc1 (centres undefined) | 25% |
| Cc1cc2oc(=O)cc(CN3CCc4ccccc43)c2cc1Cl | -0.24% |
| COc1ccc(CCn2c(N)cc(=O)[nH]c2=S)cc1OC | 10.4% |
| CCOc1ccc(CCNC(=O)CCn2nc(C)c3c(C)n(-c4ccccc4)nc3c2=O)cc1 | -11.8% |
| O=C(OCc1cncs1)c1ccccc1Cl | 32.7% |
| O=C(OCc1cnc(Cl)s1)c1ccccc1Cl | 56.8% |
| CCOC(=O)CSc1nnc(CNC(=O)c2cccs2)n1-c1cccc(C)c1 | 33% |
| C[C@@H]1CCCCCCCCC(=O)OCCN(C(=O)OC(C)(C)C)[C@H](C)CCCCCCCCC(=O)OCCN(C(=O)OC(C)(C)C)[C@H](C)CCCCCCCCC(=O)OCCN(C(=O)OC(C)(C)C)[C@H](C)CCCCCCCCC(=O)OCCN1C(=O)OC(C)(C)C | -3.81% |
| Brc1ccc(CSc2nnc(-c3cccnc3)o2)cc1 | -15.4% |
| O=[N+]([O-])c1cccc(-c2nnc(SCc3cccnc3)o2)c1 | 43.9% |

| Compound | inhibition |
| --- | --- |
| O=[N+]([O-])c1ccc(CSc2nnc(-c3cnccn3)o2)cc1 | 66.9% |
| Clc1ccc(CSc2nnc(-c3cccnc3)o2)cc1 | 47.9% |
| Cc1cc(C(=O)Nc2ccccc2C)on1 | -6.92% |
| CCCC(=O)Nc1ccc(C(=O)/C=C/c2ccc(SC)cc2)cc1 | 42.6% |
| COc1cc2c(cc1OC)C(c1cc3cccc(C)c3[nH]c1=O)N(C(=O)c1ccco1)CC2 (centres undefined) | 30.4% |
| COc1ccc(NC(=S)NCc2ccc(F)cc2)c(OC)c1 | 14.9% |
| CC1CCN(C(=O)CN(CCc2ccccc2)S(C)(=O)=O)CC1 | -0.19% |
| O=C(O)CCCN1C(=O)/C(=C/c2ccncc2)SC1=S | 65% |
| O=C(O)CCN1C(=O)/C(=C\c2ccncc2)SC1=S | 38.8% |
| Cn1c(CNC(=O)CNS(=O)(=O)c2ccccc2)cc(=O)n(C)c1=O | -2.98% |
| CCCCn1c(N)c(N(CC)C(=O)CCc2ccccc2)c(=O)[nH]c1=O | 9.68% |
| O=C(c1cccc2ccccc12)N1CCCCC1 | -8.51% |
| O=C(c1cccc(F)c1F)N1CCCC1 | -8.96% |
| CCOP(=O)(OCC)C(NC(=O)C(F)(F)F)c1ccccc1 (centres undefined) | 3.99% |
| CCOc1ccc(C(=O)CC(=O)C(=O)NCCc2ccc(OC)c(OC)c2)cc1 | 31.3% |
| COc1ccc(S(=O)(=O)CCC(=O)NCCc2cccc(C)c2)cc1 | -8.54% |
| Cc1nc2cc(NS(=O)(=O)c3ccccc3F)ccc2s1 | 3.43% |
| COc1ccccc1Oc1cc(-n2nc(C)cc2C)ncn1 | 30% |
| CCOC(=O)c1cnc(Nc2nc3ccccc3o2)nc1CSc1ncccn1 | 1.64% |
| CCOC(=O)c1cnc(Nc2nc3ccccc3o2)nc1CSC(=S)N(CC)CC | 28.1% |
| CCn1ncc(C(=O)Nc2ccc(F)cc2)c1C | -7.3% |
| O=C(CCn1c(=S)[nH]c2ccccc2c1=O)Nc1cccc(Cl)c1 | -2.2% |

| Compound | inhibition |
| --- | --- |
| COc1ccccc1OCC(O)Cn1c(=N)n(Cc2ccccc2)c2ccccc21 (centres undefined) | 45% |
| N=c1n(Cc2ccccc2)c2ccccc2n1CC(O)COc1ccccc1 (centres undefined) | 70.8% |
| CC(=O)Nc1ccc(OCC(O)Cn2nc(C)c(C(C)=O)c2C)cc1 (centres undefined) | -9.63% |
| COc1ccc(C(=O)C2CCCN(C(=O)c3c4c(nn3C)CCCC4)C2)cc1F (centres undefined) | -19.7% |
| COC(=O)c1ccc(NC(=O)C2C3C=CC(O3)C2C(=O)O)cc1 (centres undefined) | 5.13% |
| O=C(Nc1ccc2c(c1)Cc1ccccc1-2)c1ccc(Br)o1 | 53.9% |
| COC(=O)Cc1ccc(NC(=O)c2ccc(Br)o2)cc1 | 72.6% |
| CCOC(=O)c1ccc(NC(=O)C2C3C=CC(O3)C2C(=O)O)cc1 (centres undefined) | 20.5% |
| Cc1ccc(C(=O)Nc2ccc3c(c2)CCC3)o1 | 79.8% |
| CCN(CC)c1ccc(NC(=O)c2ccc(Br)o2)cc1 | 52.8% |
| CC(NC(=O)CCSCCC(=O)NC(C)c1ccccc1)c1ccccc1 (centres undefined) | 21.4% |
| Cc1cc(C(=O)N2CCN(c3ccc(F)cc3)CC2)on1 | 53.3% |
| COc1ccc(C2=NS(=O)(=O)N(C)C(C(=O)Nc3ccc(OC)c(OC)c3)=C2)cc1 | 17.6% |
| NC(=O)CC(NC(=O)c1ccc(Br)cc1)c1ccc(NC2CCCCCC2)c([N+](=O)[O-])c1 (centres undefined) | 7.44% |
| CC1(C)CC(=O)c2cc(C(=O)O)c(=O)n(-c3ccccc3)c2C1 | 15.2% |
| CC1(C)CC(=O)c2cc(C(=O)Nn3cnnc3)c(=O)n(-c3ccccc3)c2C1 | 9% |
| COc1ccccc1CCC(=O)OCC(=O)NCc1ccc(OC)c(OC)c1 | -1.1% |
| COc1ccccc1C1NC(=O)CCC1[N+](=O)[O-] (centres undefined) | 3.51% |
| O=[N+]([O-])c1c(Nc2ccccc2O)ccc2nonc12 | 61.7% |
| O=C(O)c1ccc(Nc2ccc([N+](=O)[O-])c3nonc23)cc1 | 25.2% |
| O=C(O)c1ccccc1Nc1ccc([N+](=O)[O-])c2nonc12 | 8.28% |
| O=C(O)c1cccc(Nc2ccc([N+](=O)[O-])c3nonc23)c1 | 16.5% |

| Compound | inhibition |
| --- | --- |
| CCOc1ccc(Nc2ccc3nonc3c2[N+](=O)[O-])cc1 | -4.04% |
| NS(=O)(=O)c1ccc(Nc2ccc([N+](=O)[O-])c3nonc23)cc1 | 66.5% |
| COc1ccccc1N1C(=S)N=C(Nc2c(C)cccc2C)C12CCCC2 | 15.9% |
| CC(C)(C)NC(=O)C1CCCN(S(=O)(=O)c2ccc(-n3cnnn3)cc2)C1 (centres undefined) | 17% |
| COC(=O)CNC(=O)CSc1nnc2cc(C)c3ccccc3n12 | -0.34% |
| CC(/C=C/C1[C@H](C)C[C@H](O[C@@H]2O[C@H](CO)[C@@H](O)[C@H](O)[C@H]2O)CC1(C)C)O[C@H]1O[C@H](CO)[C@@H](O)[C@H](O)[C@H]1O (some centres undefined) | -10.5% |
| Cc1ccc2c(-c3ccc([N+](=O)[O-])cc3)cc(=O)[nH]c2c1 | -4.88% |
| Cc1cccn2c(=O)c(C=Nc3ccccc3)c(NCc3ccco3)nc12 | 56.2% |
| Cc1ccc2nc(NCc3ccco3)c(C=NCc3ccco3)c(=O)n2c1 | 0.74% |
| O=C(CN1CCN(S(=O)(=O)c2ccccc2)CC1)NC(=O)NCc1ccco1 | 1.38% |
| O=C(O)c1ccccc1NCc1ccncc1 | 4.81% |
| C[C@]12CCC(=O)C=C1CCC1C2CC[C@@]2(C)C1CC[C@]2(C)O (some centres undefined) | 11.1% |
| O=Cc1ccc(-c2ccc(C(=O)O)cc2)o1 | -8.13% |
| CCOC(=O)c1cc(-c2ccc(/C=N\n3cnnc3)o2)ccc1Cl | 10% |
| CCCCOC(=O)c1ccc(-c2ccc(/C=N/NC(=S)NCC)o2)cc1 | 73.2% |
| CCCCOC(=O)c1cc(-c2ccc(/C=N/n3cnnc3)o2)ccc1Cl | 75.6% |
| CC(=O)C1=C(O)C(=O)N(CCC(=O)O)C1c1cccc(F)c1 (centres undefined) | -0.65% |
| CCCC(=O)NNc1c2ccccc2nc2ccccc12 | 74.5% |
| O=C(NNc1c2ccccc2nc2ccccc12)c1ccc(O)cc1 | 42% |
| CCOc1ccc(S(=O)(=O)Nc2ccc(C(=O)NCCCN3CCOCC3)cc2)cc1 | -11.7% |
| CCC(C)C(NC(=O)C1CCC(C)CC1)C(=O)NCc1ccco1 (centres undefined) | -7.14% |
